# In PubChem BioAssay (Tox21):
# Records with an inconclusive call do not appear. Entries that show only a call come without a potency. A structure can be active in one record and inactive in another. Activity calls are given as the source filed them. Unless noted, calls follow the shape of the dose curve; as a rule, active = well fitted curve in the direction sought with a large enough effect in the repeat runs; inconclusive = weak or mixed curves; inactive = no such curve, though single readings can be large; an effect the other way counts as inactive or inconclusive.
# Columns and labels:
# [1] = qHTS assay to identify small molecule antagonists of the estrogen receptor alpha (ER-alpha) signaling pathway using the BG1 cell line in the presence of 0.1 nM 17-beta-estradiol - cell viability counter screen (AID 1259241); also: nearly all actives have a fitted effect of over 40% in size
# How it was run: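 CellTiter-Fluor read (30 min, 37C) on ER-alpha/ERE-luc VM7Luc4E2 cells; 22 hr compound treatment; agonist 0.1 nM E2 final; same-well multiplex.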
# [2] = qHTS assay to identify small molecule antagonists of the androgen receptor (AR) signaling pathway using the MDA cell line in the presence of 0.5 nM R1881 - cell viability counter screen (AID 1259242); also: nearly all actives have a fitted effect of over 45% in size
# How it was run: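 Counter screen for cytotoxicity run in the same wells as the AR antagonist reporter screen: MDA-kb2 cells were treated 16 hr with test compounds and 0.5 nM R1881, then live-cell protease activity was measured by fluorescence.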
# [3] = target: Estrogen receptor (Homo sapiens) (UniProt P03372); assay: qHTS assay to identify small molecule antagonists of the estrogen receptor alpha (ER-alpha) signaling pathway using the BG1 cell line in the presence of 0.1 nM 17-beta-estradiol (AID 1259244); also: nearly all actives have a fitted effect of over 50% in size
# Estrogen receptor (Homo sapiens), sequence (P03372 whole entry, looked up): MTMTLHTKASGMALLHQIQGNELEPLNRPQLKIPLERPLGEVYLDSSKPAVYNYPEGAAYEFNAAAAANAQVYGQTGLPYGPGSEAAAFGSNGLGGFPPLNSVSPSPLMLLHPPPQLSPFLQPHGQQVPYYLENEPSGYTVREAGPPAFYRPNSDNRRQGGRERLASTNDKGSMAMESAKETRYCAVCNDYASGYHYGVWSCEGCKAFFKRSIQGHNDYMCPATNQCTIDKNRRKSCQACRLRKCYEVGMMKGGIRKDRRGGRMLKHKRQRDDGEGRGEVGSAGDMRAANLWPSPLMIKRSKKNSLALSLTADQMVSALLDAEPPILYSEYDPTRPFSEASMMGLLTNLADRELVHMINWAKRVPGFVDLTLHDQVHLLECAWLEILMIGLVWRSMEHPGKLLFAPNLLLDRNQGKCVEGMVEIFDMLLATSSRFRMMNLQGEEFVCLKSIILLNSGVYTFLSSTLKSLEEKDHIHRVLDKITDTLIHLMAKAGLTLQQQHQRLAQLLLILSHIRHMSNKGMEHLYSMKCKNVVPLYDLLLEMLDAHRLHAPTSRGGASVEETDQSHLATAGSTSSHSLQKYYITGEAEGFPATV
# How it was run: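 Cells: VM7Luc4E2, endogenous ER-alpha, 4x ERE-luc stable. Pre-culture 5 d, phenol red-free, charcoal-stripped FBS. Plated 24 h, compound + E2 0.1 nM final, 22 h 37C/5% CO2. Readout ONE-Glo luminescence.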
# [4] = qHTS assay to identify small molecule HDAC inhibitors (AID 1259364); also: top concentration of the series differs between compounds; nearly all actives have a fitted effect of over 45% in size
# How it was run: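 Luminescence from a cell-permeant luminogenic class I/II HDAC substrate reports endogenous deacetylase activity in intact HCT-116 cells treated with compounds for 2 h.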
# [5] = qHTS assay to identify small molecule HDAC inhibitors - cell viability counter screen (AID 1259365); also: series mostly up to about 92 µM; nearly all actives have a fitted effect of over 50% in size
# How it was run: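 To flag cytotoxic hits, 1,500 wild-type HCT-116 cells per well, plated the day before, receive test compounds for 2hr at 37 C before CellTiter-Glo reagent and a luminescence read.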
# [6] = qHTS assay to identify small molecule agonists of the sonic hedgehog signaling (Shh) pathway - cell viability counter screen (AID 1259366); also: nearly all actives have a fitted effect of over 50% in size; also: potency is read from the fitted curve at half-maximal effect
# How it was run: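 Fluorescence from CellTiter-Fluor reports live cells in this counter screen. NIH/3T3-derived Gli1-Luc reporter cells receive test compounds for 24hr at 37C; reagent goes in at 23hr.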
# [7] = qHTS assay to identify small molecule antagonists of the sonic hedgehog signaling (Shh) pathway - cell viability counter screen (AID 1259367); also: nearly all actives have a fitted effect of over 55% in size; also: potency is read from the fitted curve at half-maximal effect
# How it was run: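 Using CellTiter-Fluor, viability of Gli1-Luc reporter 3T3 cells is read by fluorescence in the wells used for the Shh luciferase assay. Treatment lasts 23 hr with conditioned medium, then reagent 1 hr at 37C.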
# [8] = qHTS assay to identify small molecule agonists of the sonic hedgehog signaling (Shh) pathway (AID 1259368; calls by dose curve;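 also: NIH/3T3-derived 3T3Gli1-Luc cells carrying a stable Gli1-driven firefly luciferase reporter; series mostly up to about 92 µM; nearly all actives have a fitted effect of over 15% in size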)
# How it was run: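 3T3Gli1-Luc (NIH/3T3 clone, stable Gli1-Luc); 4 hr pre-incubation, then cpd in DMSO 24 hr, 37 C/5% CO2; luciferase reagent 30 min RT; luminescence.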
# [9] = qHTS assay to identify small molecule antagonists of the sonic hedgehog signaling (Shh) pathway (AID 1259369; calls by dose curve; also: nearly all actives have a fitted effect of over 45% in size; also: potency is read from the fitted curve at half-maximal effect)
# How it was run: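 3T3Gli1-Luc, conditioned-medium-stimulated, 24hr cpd, 37C/5% CO2; Gli1-driven firefly Luc luminescence after 30min RT with luciferase reagent. Cells plated 4hr before cpd.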
# [10] = target: Estrogen receptor beta (Homo sapiens) (UniProt Q92731); assay: qHTS assay to identify small molecule agonists of the estrogen receptor beta (ER-beta) signaling pathway (AID 1259377; active = well fitted activation curve with a large enough effect in the signal ratio in the repeat runs, not every such curve was filed as active; the % refers to the signal ratio)
# Estrogen receptor beta (Homo sapiens), sequence (Q92731 whole entry, looked up): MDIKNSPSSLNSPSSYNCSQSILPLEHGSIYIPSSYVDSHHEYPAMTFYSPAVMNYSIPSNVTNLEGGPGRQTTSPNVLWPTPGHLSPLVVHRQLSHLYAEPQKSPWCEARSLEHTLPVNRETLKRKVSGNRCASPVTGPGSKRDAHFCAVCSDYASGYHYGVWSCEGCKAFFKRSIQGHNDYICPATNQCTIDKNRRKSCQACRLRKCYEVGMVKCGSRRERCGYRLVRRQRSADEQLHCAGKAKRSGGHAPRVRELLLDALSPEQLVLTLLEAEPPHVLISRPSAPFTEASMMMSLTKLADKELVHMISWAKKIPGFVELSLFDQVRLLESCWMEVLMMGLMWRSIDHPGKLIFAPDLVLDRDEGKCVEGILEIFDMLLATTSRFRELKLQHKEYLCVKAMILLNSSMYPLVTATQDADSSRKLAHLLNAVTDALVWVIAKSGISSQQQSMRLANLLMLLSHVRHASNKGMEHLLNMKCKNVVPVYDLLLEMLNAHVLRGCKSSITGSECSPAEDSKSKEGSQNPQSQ
# How it was run: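 Screening used GripTite ER-beta-UAS-bla cells held in 2% charcoal-stripped FBS medium. After overnight (16 hr) compound incubation at 37C, beta-lactamase activity was detected with a FRET substrate by fluorescence.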
# [11] = target: Estrogen receptor beta (Homo sapiens) (UniProt Q92731); assay: qHTS assay to identify small molecule antagonists of the estrogen receptor beta (ER-beta) signaling pathway (AID 1259378; active = well fitted inhibition curve with a large enough effect in the signal ratio in the repeat runs, not every such curve was filed as active; the % refers to the signal ratio)
# How it was run: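 Antagonist mode: compounds added to beta-lactamase reporter HEK293T ER-beta-UAS cells stimulated with E2 (1nM final), 16 hr at 37C. LiveBLAzer B/G FRET substrate, 2 hours room temperature, fluorescence read-out.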
# [12] = qHTS assay to identify small molecule agonists of the androgen receptor (AR) signaling pathway in the presence of an antagonist - cell viability counter screen (AID 1259379);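 also: MDA-kb2 human breast cancer cells carrying an MMTV luciferase reporter; series mostly up to about 92 µM; nearly all actives have a fitted effect of over 25% in size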
# How it was run: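 Cells: MDA-kb2 (MMTV-luc, AR and GR elements), 3,000/well, 5 hr settle. Added: nilutamide 3.0uM final, then compounds (15 conc.). Incubation: 16 hr, 37C, no CO2. Read-out: CellTiter-Fluor, 1 hr, fluorescence.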
# [13] = qHTS assay to identify small molecule antagonists of the estrogen receptor beta (ER-beta) signaling pathway - cell viability counter screen (AID 1259382); also: nearly all actives have a fitted effect of over 55% in size; also: potency is read from the fitted curve at half-maximal effect;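 as to activity change, negative = cytotoxicity: HEK293T cells carrying ER-beta-UAS-bla reporter stimulated with estradiol; series mostly up to about 92 µM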
# How it was run: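 Cells: ER-beta-UAS-bla HEK293T, 2,000/well, 2% CS-FBS, 6 hr settle. Cpd + E2 (1nM final), 16 hr, 37C/5% CO2. Bla FRET substrate 2 hr RT, then CellTiter-Glo 30 min RT, luminescence.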
# [14] = target: Estrogen receptor (Homo sapiens) (UniProt P03372); assay: qHTS assay to identify small molecule agonists of the estrogen receptor alpha (ER-alpha) signaling pathway in the presence of an antagonist (AID 1259383; calls by dose curve; also: top concentration of the series differs between compounds; nearly all actives have a fitted effect of over 15% in size)
# How it was run: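 VM7Luc4E2, endog. ER-alpha + 4×ERE-luc; charcoal-stripped FBS, phenol red-free, 5 d; 24hr plating; +10.0nM ICI-182,780 (final); cpds 15 conc, 22hr, 37C/5% CO2; ONE-Glo luminescence.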
# [15] = qHTS assay to identify small molecule agonists or antagonists of the thyroid stimulating hormone receptor (TSHR) signaling pathway - wild type cell line counter screen (AID 1259384; calls by dose curve)
# How it was run: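 Counter screen in untransfected Hek293: compounds (15-point titration, triplicate) plus phosphodiesterase inhibitor Ro20-1724 added after 18 h plating; 30 min RT. Intracellular cAMP via competitive d2/cryptate immunoassay, 1 h incubation.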
# [16] = target: Thyrotropin receptor (Homo sapiens) (UniProt P16473); assay: qHTS assay to identify small molecule antagonists of the thyroid stimulating hormone receptor (TSHR) signaling pathway (AID 1259385; calls by dose curve; also: nearly all actives have a fitted effect of over 20% in size)
# Thyrotropin receptor (Homo sapiens), sequence (P16473 whole entry, looked up): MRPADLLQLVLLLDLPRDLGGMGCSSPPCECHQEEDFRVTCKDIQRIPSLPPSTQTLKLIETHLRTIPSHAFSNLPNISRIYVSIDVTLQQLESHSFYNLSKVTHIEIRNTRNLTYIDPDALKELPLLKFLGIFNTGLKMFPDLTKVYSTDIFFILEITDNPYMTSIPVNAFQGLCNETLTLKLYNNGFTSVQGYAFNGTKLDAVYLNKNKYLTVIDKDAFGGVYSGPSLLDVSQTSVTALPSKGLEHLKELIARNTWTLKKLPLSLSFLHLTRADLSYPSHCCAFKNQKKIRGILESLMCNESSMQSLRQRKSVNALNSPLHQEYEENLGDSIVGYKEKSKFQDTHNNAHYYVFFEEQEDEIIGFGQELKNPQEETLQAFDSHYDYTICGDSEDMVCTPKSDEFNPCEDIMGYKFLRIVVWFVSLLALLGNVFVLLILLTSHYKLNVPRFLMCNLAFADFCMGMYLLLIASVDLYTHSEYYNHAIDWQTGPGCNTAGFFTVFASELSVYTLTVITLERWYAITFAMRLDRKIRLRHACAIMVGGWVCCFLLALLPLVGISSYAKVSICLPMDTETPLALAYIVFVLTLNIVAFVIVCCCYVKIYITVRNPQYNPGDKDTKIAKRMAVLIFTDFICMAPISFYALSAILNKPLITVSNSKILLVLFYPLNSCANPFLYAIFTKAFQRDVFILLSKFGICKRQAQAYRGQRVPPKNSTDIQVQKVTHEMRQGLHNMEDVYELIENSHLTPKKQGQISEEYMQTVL
# How it was run: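 Antagonist mode: compound-treated TSHR-expressing HEK293 cells were stimulated with 1.5 ng/mL TSH (final) in presence of Ro20-1724 for 30 min at RT. HTRF cAMP detection after 1 h; each compound tested at 15 concentrations, triplicate.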
# [17] = qHTS assay to identify small molecule phospholipidosis (PLD) inducers (AID 1259344; active = well fitted curve in the direction sought with a large enough effect; an effect the other way counts as inactive or inconclusive)
# How it was run: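 Fluorescent phospholipid staining (LipidTOX Red) measured by automated microscopy in fixed HepG2 cells after 24 h treatment; nuclei counterstained with Hoechst 33342; amiodarone as reference inducer.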
# [18] = qHTS assay to identify small molecule agonists of the estrogen receptor beta (ER-beta) signaling pathway - cell viability counter screen (AID 1259380); also: nearly all actives have a fitted effect of over 30% in size; also: potency is read from the fitted curve at half-maximal effect
# How it was run: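 HEK293T ER-beta-UAS-bla; 2% CS-FBS; 6 hr pre-plate, 16 hr cpd at 37C/5% CO2; LiveBLAzer read first, then CellTiter-Glo 30 min RT, luminescence.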
structure (smiles),measurement,setting,value
CC(C)(C)CC(C)(C)c1ccc(Nc2ccc(C(C)(C)CC(C)(C)C)cc2)cc1,"activity change, negative = cytotoxicity",[1],4% [at 8.39 µM] (inactive)
same,"viability change, negative = cytotoxic",[2],0.0791% [at 8.39 µM] (inactive)
same,"activity change, negative = inhibition",[3],-17.9% [at 8.39 µM] (inactive)
same,"activity change, negative = inhibition",[4],-1.65% [at 8.39 µM] (inactive)
same,"activity change, negative = cytotoxicity",[5],2.64% [at 8.39 µM] (inactive)
same,"viability change, negative = cytotoxic",[6],3.57% [at 8.39 µM] (inactive)
same,"viability change, negative = cytotoxic",[7],-1.41% [at 8.39 µM] (inactive)
same,activity change,[8],"-0.648% [at 8.39 µM, stronger effect = higher value] (inactive)"
same,"activity change, negative = inhibition",[9],-12.5% [at 8.39 µM] (inactive)
same,activation,[10],-0.0232% [at 8.39 µM] (inactive)
same,"activity, negative = inhibition",[11],-7.19% [at 8.39 µM] (inactive)
same,"activity change, negative = cytotoxicity",[12],1.22% [at 8.39 µM] (inactive)
same,"activity change, negative = cytotoxicity",[13],-9.43% [at 8.39 µM] (inactive)
same,activation,[14],1.18% [at 8.39 µM] (inactive)
same,cAMP activity change,[15],6.94% [at 8.39 µM] (inactive)
same,"activity change, negative = inhibition",[16],1.31% [at 8.39 µM] (inactive)
Cc1c(C)c([N+](=O)[O-])c(C(C)(C)C)c([N+](=O)[O-])c1C,Potency,[1],inactive
same,Potency,[2],inactive
same,Potency,[3],inactive
same,Potency,[4],inactive
same,Potency,[5],inactive
same,Potency,[6],inactive
same,Potency,[7],inactive
same,Potency,[8],inactive
same,Potency,[9],inactive
same,Potency,[10],inactive
same,Potency,[13],inactive
same,Potency,[14],inactive
same,outcome,[15],inactive
same,Potency,[16],inactive
CC(C)Cn1cnc2c(N)nc3ccccc3c21,"activity change, negative = cytotoxicity",[1],3.02% [at 19 µM] (inactive)
same,"viability change, negative = cytotoxic",[2],-4.33% [at 19 µM] (inactive)
same,"activity change, negative = inhibition",[3],-22.8% [at 19 µM] (inactive)
same,Potency,[17],inactive
same,"activity change, negative = inhibition",[4],-5.48% [at 19 µM] (inactive)
same,"activity change, negative = cytotoxicity",[5],0.199% [at 19 µM] (inactive)
same,"viability change, negative = cytotoxic",[6],8.98% [at 19 µM] (inactive)
same,"viability change, negative = cytotoxic",[7],4.21% [at 19 µM] (inactive)
same,activity change,[8],"3.39% [at 18.9 µM, stronger effect = higher value] (inactive)"
same,"activity, negative = inhibition",[11],5.3% [at 19 µM] (inactive)
same,"activity change, negative = cytotoxicity",[13],-2.67% [at 19 µM] (inactive)
same,activation,[14],-0.124% [at 19 µM] (inactive)
same,cAMP activity change,[15],-0.409% [at 18.9 µM] (inactive)
same,"activity change, negative = inhibition",[16],2.37% [at 19 µM] (inactive)
O=C(O)c1cc(=O)c2ccccc2o1,Potency,[1],inactive
same,Potency,[2],inactive
same,Potency,[3],inactive
same,Potency,[17],inactive
same,Potency,[5],inactive
same,Potency,[6],inactive
same,Potency,[7],inactive
same,Potency,[8],inactive
same,Potency,[9],inactive
same,Potency,[10],inactive
same,Potency,[11],inactive
same,Potency,[12],inactive
same,Potency,[18],inactive
same,Potency,[13],inactive
same,Potency,[14],inactive
same,outcome,[15],inactive
same,Potency,[16],inactive
C=Cc1cccc(C)c1,Potency,[1],inactive
same,Potency,[2],inactive
same,Potency,[3],inactive
same,Potency,[4],inactive
same,Potency,[5],inactive
same,Potency,[6],inactive
same,Potency,[7],inactive
same,Potency,[8],inactive
same,Potency,[9],inactive
same,Potency,[11],inactive
same,Potency,[12],inactive
same,Potency,[18],inactive
same,Potency,[13],inactive
same,Potency,[14],inactive
same,outcome,[15],inactive
same,Potency,[16],inactive
C=C(CC)C(=O)c1ccc(OCC(=O)O)c(Cl)c1Cl,Potency,[1],inactive
same,Potency,[2],inactive
same,Potency,[3],inactive
same,Potency,[17],inactive
same,Potency,[4],inactive
same,Potency,[5],inactive
same,Potency,[6],60.7 µM (active) and inactive
same,Potency,[7],60.7 µM (active) and inactive
same,Potency,[8],inactive
same,Potency,[9],6.68 µM (active)
same,Potency,[18],48.2 µM (active)
same,Potency,[13],60.7 µM (active)
same,Potency,[14],inactive
same,outcome,[15],inactive
same,Potency,[16],inactive
Cc1ccc(C(C)C)cc2c(C)ccc1-2,Potency,[1],inactive
same,Potency,[2],inactive
same,Potency,[3],inactive
same,Potency,[17],inactive
same,Potency,[4],inactive
same,Potency,[5],inactive
same,Potency,[6],inactive
same,Potency,[8],inactive
same,Potency,[9],inactive
same,Potency,[10],inactive
same,Potency,[11],inactive
same,Potency,[12],inactive
same,Potency,[18],inactive
same,Potency,[13],inactive
same,Potency,[14],inactive
same,outcome,[15],inactive
same,Potency,[16],inactive
